1 sequence from PMC7862700, “An all-to-all approach to the identification of sequence-specific readers for epigenetic DNA modifications on cytosine” can be followed below.

What all share (assay): DAPPL (digital affinity profiling via proximity ligation, sequencing); 10 mM Tris-HCl pH 7.5, 50 mM NaCl, 1 mM DTT, 4% glycerol, room temperature, 30 min; GST-TFs on glutathione beads, 16-mer random dsDNA library, 0.1% formaldehyde crosslink after washing; high values mean tight binding
The target of one test is T1, FEV (Homo sapiens, UniProt Q99581 1-238).
T1 sequence: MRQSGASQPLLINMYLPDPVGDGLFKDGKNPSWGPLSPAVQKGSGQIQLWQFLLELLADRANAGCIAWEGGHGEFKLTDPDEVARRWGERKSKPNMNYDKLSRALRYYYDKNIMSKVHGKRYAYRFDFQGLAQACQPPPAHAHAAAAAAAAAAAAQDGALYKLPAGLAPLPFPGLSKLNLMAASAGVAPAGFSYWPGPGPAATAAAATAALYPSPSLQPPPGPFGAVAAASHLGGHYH
Conditions: protein: recombinant; tags: N-terminal GST; dsDNA, one strand shown. The essentials: (§1)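 Binding signal is each hexamer's read frequency for a factor divided by its frequency in the tag-only sample. The factors were GST-fused human transcription factors from yeast, captured on glutathione beads, DNA-barcoded and pooled with that sample. Pools were incubated with 200 nmole of a random double-stranded 16-mer DNA library in Tris/NaCl/DTT/glycerol buffer at room temperature for 30 min, then washed, crosslinked with 0.1% formaldehyde, proximity-ligated with BsaI/T4 ligase (1 h, 37 °C), PCR-amplified and sequenced on an Illumina NextSeq500.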

Another test has as its target ETV5 (Homo sapiens, UniProt P41161 1-510). The settings on record: protein: recombinant; tags: N-terminal GST; dsDNA, one strand shown. A digest of the protocol:
as §1

The target of the next test is HSF1 (Homo sapiens, UniProt Q00613 1-529). Conditions: protein: recombinant; tags: N-terminal GST; chain copies: 3; dsDNA, one strand shown. A digest of the protocol:
as §1

Another test concerns the target T2, SPIC (Homo sapiens, UniProt Q8N5J4 1-248).
T2 sequence: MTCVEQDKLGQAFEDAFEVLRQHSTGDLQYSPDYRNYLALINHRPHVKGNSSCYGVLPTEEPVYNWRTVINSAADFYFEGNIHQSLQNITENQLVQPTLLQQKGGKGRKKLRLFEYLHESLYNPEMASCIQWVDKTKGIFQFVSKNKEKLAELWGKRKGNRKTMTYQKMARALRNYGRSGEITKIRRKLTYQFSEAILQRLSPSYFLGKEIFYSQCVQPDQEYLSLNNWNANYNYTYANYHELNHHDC
The settings on record: protein: recombinant; tags: N-terminal GST; dsDNA, one strand shown. The essentials: as §1

The next test has as its target ELF4 (Homo sapiens, UniProt Q99607 1-663). Conditions: protein: recombinant; tags: N-terminal GST; dsDNA, one strand shown. A digest of the protocol:
as §1

The next test concerns the target T3, ELK4 (Homo sapiens, UniProt P28324-2 1-405).
T3 sequence: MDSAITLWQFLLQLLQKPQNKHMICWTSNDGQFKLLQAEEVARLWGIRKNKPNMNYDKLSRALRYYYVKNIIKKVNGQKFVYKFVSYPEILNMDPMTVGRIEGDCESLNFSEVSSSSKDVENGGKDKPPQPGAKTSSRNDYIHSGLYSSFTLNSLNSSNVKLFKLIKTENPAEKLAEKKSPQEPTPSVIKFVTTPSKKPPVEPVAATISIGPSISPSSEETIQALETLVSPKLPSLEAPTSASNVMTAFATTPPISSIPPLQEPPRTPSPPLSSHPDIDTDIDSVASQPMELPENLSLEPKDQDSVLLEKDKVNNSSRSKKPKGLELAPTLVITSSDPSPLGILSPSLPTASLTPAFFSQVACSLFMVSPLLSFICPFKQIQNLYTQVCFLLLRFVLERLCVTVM
The settings on record: protein: recombinant; tags: N-terminal GST; dsDNA, one strand shown. The essentials:
as §1

The target of another test is T4, ETV2 (Homo sapiens, UniProt O00321 1-342).
T4 sequence: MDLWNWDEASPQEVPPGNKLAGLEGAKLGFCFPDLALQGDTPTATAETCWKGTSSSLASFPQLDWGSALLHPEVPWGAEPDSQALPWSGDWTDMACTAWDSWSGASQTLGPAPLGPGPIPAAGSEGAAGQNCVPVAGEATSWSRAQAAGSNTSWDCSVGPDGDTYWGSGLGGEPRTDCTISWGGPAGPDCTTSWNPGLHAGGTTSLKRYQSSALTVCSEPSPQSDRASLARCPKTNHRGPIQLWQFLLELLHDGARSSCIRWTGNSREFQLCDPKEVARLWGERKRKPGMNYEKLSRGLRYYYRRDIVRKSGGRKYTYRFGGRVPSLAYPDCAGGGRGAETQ
Conditions: protein: recombinant; tags: N-terminal GST; dsDNA, one strand shown. The essentials:
as §1

A further test concerns the target T5, ELF3 (Homo sapiens, UniProt P78545 1-371).
T5 sequence: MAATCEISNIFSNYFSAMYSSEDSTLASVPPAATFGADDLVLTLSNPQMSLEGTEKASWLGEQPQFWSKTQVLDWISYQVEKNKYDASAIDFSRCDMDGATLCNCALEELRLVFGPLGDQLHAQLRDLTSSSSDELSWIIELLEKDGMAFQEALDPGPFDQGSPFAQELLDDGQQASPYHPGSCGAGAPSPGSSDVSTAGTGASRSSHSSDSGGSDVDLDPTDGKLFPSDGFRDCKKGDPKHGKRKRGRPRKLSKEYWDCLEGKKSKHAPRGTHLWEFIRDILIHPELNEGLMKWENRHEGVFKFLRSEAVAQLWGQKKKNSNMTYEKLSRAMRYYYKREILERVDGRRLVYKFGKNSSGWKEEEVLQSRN
Conditions: protein: recombinant; tags: N-terminal GST; dsDNA, one strand shown. A digest of the protocol: as §1

In another test the target is CRX (Homo sapiens, UniProt O43186 1-299). Conditions: protein: recombinant; tags: N-terminal GST; dsDNA, one strand shown. The essentials:
as §1

A further test deals with ETV1 (Homo sapiens, UniProt P50549 1-477). Conditions: protein: recombinant; tags: N-terminal GST; dsDNA, one strand shown. A digest of the protocol: as §1
ETV1, sequence (P50549 whole entry): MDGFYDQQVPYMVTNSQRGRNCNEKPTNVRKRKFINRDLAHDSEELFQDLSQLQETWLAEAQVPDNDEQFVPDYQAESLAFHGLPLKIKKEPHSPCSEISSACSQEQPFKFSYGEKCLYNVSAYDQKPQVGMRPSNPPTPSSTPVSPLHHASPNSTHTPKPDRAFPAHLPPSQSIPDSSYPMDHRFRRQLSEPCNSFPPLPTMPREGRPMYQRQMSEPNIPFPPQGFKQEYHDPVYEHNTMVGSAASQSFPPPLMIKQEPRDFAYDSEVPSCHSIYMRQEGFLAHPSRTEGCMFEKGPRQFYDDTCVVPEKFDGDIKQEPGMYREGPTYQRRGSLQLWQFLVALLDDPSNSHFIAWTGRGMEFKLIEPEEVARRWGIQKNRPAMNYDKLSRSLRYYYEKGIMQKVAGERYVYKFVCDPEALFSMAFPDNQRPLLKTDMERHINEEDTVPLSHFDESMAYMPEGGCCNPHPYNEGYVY
In a further test the target is T6, ERF (Homo sapiens, UniProt P50548 1-548).
T6 sequence: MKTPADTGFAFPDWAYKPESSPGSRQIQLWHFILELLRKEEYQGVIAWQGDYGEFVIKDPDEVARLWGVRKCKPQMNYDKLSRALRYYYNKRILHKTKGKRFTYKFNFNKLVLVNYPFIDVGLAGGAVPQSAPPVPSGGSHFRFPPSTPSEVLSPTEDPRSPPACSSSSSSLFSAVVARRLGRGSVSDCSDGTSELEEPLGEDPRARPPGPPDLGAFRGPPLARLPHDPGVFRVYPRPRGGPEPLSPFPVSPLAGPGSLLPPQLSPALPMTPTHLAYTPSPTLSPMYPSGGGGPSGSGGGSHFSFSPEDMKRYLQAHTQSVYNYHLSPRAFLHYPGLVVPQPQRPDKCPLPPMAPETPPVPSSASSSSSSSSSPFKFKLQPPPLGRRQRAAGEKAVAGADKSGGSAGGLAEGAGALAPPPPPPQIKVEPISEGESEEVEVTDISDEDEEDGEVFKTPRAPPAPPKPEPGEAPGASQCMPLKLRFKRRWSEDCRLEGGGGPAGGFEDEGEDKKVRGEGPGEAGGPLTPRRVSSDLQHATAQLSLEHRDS
The settings on record: protein: recombinant; tags: N-terminal GST; dsDNA, one strand shown. A digest of the protocol:
as §1

For the next test, the target named is T7, ETV3L (Homo sapiens, UniProt Q6ZN32 1-361).
T7 sequence: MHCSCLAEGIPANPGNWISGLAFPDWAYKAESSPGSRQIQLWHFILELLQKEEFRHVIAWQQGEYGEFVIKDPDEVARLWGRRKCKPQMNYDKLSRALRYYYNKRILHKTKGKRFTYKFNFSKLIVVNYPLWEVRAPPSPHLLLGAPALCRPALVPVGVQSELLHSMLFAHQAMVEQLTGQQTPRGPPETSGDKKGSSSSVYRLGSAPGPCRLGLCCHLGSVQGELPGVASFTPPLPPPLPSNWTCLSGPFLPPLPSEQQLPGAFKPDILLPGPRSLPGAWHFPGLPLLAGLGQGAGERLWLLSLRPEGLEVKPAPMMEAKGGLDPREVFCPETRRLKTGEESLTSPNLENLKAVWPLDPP
Conditions: protein: recombinant; tags: N-terminal GST; dsDNA, one strand shown. A digest of the protocol:
as §1

The target in the next test is T8, ETS2 (Homo sapiens, UniProt P15036 1-469).
T8 sequence: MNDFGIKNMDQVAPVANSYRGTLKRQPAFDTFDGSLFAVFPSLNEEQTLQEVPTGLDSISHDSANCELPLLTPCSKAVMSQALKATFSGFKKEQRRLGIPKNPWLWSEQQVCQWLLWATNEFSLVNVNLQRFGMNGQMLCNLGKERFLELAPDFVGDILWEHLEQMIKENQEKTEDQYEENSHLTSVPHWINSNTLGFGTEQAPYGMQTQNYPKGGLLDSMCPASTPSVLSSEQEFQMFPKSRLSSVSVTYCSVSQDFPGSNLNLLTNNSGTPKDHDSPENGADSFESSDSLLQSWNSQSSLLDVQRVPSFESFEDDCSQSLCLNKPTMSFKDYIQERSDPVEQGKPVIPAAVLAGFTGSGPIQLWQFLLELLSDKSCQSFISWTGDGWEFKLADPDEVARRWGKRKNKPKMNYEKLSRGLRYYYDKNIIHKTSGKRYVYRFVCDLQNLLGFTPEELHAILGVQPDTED
The settings on record: protein: recombinant; tags: N-terminal GST; dsDNA, one strand shown. A digest of the protocol: as §1

The target in a further test is T9, SPDEF (Homo sapiens, UniProt O95238 1-335).
T9 sequence: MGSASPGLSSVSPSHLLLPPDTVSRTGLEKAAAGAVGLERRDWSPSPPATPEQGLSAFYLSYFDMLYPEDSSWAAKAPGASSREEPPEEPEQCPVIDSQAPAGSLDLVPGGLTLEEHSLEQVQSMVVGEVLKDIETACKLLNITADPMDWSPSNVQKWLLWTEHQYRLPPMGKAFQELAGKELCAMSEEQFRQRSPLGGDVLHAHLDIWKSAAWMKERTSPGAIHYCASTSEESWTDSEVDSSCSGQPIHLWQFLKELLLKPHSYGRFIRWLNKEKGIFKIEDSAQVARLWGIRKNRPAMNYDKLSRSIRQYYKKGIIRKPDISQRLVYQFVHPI
Conditions: protein: recombinant; tags: N-terminal GST; dsDNA, one strand shown. The essentials: as §1

In the next test the target is T10, ETV7 (Homo sapiens, UniProt Q9Y603 1-341).
T10 sequence: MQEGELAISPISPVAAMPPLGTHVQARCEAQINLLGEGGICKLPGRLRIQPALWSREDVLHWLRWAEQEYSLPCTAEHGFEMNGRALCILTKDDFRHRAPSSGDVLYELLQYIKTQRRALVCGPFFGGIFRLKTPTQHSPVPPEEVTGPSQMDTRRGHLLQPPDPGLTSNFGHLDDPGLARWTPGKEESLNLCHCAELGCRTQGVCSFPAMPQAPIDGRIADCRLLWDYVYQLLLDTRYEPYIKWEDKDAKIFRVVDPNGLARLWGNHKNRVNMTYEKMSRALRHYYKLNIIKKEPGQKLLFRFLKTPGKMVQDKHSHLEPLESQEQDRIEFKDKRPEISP
Conditions: protein: recombinant; tags: N-terminal GST; dsDNA, one strand shown. The essentials: as §1

Another test addresses T11, ELF5 (Homo sapiens, UniProt Q9UKW6-2 1-255).
T11 sequence: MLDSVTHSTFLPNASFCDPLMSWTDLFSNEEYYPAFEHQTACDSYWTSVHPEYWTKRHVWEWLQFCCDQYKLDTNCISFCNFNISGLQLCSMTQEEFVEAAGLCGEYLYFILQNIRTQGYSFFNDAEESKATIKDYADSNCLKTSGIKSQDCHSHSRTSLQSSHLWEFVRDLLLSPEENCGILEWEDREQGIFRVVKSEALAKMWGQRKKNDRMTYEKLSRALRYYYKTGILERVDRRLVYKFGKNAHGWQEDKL
Conditions: protein: recombinant; tags: N-terminal GST; dsDNA, one strand shown. A digest of the protocol:
as §1

A further test deals with T12, ETV3 (Homo sapiens, UniProt P41162-2 1-143).
T12 sequence: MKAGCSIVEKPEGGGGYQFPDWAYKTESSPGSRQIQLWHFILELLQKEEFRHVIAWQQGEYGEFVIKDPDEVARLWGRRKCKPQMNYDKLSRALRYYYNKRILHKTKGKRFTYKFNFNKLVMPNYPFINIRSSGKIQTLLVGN
Conditions: protein: recombinant; tags: N-terminal GST; dsDNA, one strand shown. A digest of the protocol:
as §1

The next test addresses ETV6 (Homo sapiens, UniProt P41212 1-452). Conditions: protein: recombinant; tags: N-terminal GST; dsDNA, one strand shown. A digest of the protocol: as §1

HSF1, sequence (Q00613 whole entry): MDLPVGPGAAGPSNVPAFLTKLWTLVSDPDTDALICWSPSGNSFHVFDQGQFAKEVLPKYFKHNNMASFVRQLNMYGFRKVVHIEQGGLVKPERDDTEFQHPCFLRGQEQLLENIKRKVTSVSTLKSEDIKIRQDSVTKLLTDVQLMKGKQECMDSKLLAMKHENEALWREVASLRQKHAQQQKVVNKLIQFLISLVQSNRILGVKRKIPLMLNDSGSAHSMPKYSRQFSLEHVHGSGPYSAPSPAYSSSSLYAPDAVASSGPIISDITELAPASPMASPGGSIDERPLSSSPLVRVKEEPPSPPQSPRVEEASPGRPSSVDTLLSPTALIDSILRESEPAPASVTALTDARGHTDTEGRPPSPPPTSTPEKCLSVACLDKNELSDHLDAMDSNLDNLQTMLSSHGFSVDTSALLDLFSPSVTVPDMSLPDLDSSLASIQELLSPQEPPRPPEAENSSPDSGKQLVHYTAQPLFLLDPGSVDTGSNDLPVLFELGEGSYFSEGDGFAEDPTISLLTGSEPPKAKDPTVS
ELF4, sequence (Q99607 whole entry): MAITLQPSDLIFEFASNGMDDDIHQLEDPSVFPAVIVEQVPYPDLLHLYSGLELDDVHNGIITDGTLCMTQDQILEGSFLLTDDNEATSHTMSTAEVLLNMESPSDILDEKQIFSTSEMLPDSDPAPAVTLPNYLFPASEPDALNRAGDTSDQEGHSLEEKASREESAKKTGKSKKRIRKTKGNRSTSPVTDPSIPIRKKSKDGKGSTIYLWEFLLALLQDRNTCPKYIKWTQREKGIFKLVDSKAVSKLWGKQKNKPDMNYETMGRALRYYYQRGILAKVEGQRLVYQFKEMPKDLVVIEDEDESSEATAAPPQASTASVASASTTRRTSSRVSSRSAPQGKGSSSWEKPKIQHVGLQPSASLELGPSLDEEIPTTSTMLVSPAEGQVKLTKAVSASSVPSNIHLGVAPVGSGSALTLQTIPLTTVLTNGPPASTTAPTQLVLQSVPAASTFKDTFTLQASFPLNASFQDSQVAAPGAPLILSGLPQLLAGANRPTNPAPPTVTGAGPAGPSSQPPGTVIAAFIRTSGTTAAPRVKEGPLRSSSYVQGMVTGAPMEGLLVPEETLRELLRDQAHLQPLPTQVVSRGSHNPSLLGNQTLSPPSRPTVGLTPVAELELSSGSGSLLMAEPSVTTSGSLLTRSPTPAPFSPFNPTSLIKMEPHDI
ETV5, sequence (P41161 whole entry): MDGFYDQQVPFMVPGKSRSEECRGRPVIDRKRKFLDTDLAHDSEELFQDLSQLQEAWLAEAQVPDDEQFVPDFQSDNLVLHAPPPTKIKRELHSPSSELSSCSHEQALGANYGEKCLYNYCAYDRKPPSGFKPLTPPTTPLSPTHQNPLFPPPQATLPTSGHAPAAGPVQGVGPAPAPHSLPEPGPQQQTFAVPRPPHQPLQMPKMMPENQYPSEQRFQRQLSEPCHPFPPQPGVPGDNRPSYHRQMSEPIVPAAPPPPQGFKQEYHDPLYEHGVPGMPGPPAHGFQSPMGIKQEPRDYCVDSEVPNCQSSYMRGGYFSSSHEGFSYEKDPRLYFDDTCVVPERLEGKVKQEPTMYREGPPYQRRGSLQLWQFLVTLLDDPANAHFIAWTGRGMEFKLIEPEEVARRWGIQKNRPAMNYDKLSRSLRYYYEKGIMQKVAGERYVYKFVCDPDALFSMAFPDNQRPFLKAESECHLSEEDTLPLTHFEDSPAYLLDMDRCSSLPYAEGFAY
CRX, sequence (O43186 whole entry): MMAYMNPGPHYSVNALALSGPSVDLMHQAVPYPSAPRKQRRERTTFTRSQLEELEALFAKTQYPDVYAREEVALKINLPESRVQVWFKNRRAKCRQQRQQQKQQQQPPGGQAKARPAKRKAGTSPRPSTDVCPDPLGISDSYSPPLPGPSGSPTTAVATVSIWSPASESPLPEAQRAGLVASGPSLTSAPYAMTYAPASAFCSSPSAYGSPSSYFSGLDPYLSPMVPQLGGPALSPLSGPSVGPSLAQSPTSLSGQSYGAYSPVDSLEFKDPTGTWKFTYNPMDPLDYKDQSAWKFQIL
ETV6, sequence (P41212 whole entry): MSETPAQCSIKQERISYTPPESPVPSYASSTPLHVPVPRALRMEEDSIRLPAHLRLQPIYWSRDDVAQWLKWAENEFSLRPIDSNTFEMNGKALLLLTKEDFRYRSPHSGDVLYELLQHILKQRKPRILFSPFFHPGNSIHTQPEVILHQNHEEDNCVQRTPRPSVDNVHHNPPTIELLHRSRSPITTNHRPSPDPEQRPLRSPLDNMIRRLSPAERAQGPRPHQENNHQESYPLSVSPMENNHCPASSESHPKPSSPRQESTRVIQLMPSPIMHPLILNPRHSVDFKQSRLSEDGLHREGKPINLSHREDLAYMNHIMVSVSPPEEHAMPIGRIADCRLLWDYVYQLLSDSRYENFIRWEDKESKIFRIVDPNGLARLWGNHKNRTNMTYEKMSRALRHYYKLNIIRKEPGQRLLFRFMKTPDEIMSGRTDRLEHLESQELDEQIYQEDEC

With TACCCT, the binding signal with FEV was 1.29 fold enrichment (6-mer frequency, TF over GST control); with ETV5 it was 1.28 fold enrichment (6-mer frequency, TF over GST control); with HSF1, 1.28 fold enrichment (6-mer frequency, TF over GST control); in the test with SPIC, 1.38 fold enrichment (6-mer frequency, TF over GST control); with ELF4, 1.44 fold enrichment (6-mer frequency, TF over GST control); with ELK4, 1.47 fold enrichment (6-mer frequency, TF over GST control). Besides, the binding signal is 1.35 fold enrichment (6-mer frequency, TF over GST control) with ETV2; 1.2 fold enrichment (6-mer frequency, TF over GST control) with ELF3; 1.45 fold enrichment (6-mer frequency, TF over GST control) with CRX; 1.35 fold enrichment (6-mer frequency, TF over GST control) in the test with ETV1; 1.28 fold enrichment (6-mer frequency, TF over GST control) with ERF; 1.18 fold enrichment (6-mer frequency, TF over GST control) in the test with ETV3L. For the same sequence, the binding signal with ETS2 is 1.29 fold enrichment (6-mer frequency, TF over GST control); in the test with SPDEF it was 1.29 fold enrichment (6-mer frequency, TF over GST control); in the test with ETV7, 1.27 fold enrichment (6-mer frequency, TF over GST control); with ELF5 it was 1.26 fold enrichment (6-mer frequency, TF over GST control); with ETV3, 1.25 fold enrichment (6-mer frequency, TF over GST control); with ETV6 it was 1.16 fold enrichment (6-mer frequency, TF over GST control).
